In the library only some 10% were active in any assay of this set; here they are far more common.
PLK1 PBD inh: qHTS for Inhibitors of PLK1-PDB (polo-like kinase 1 - polo-box domain): Primary Screen. Serine/threonine-protein kinase PLK1 (Homo sapiens), P53350. Plk1 PBD binding of FITC phosphopeptide, fluorescence polarization. Potency, µM, for inactives: max response, negative = inhibition, actives largely listed as inhibitors. hit rate 2.8% among 360,000. AID 720504, 2013; note: potency is the fitted concentration of half-maximal effect; series mostly up to about 57 µM; nearly all actives have a fitted effect of over 65% in size
MmCpn inh: Inhibitors of TCP-1 ring complex (TRiC) of Methanococcus maripaludis (MmCpn): qHTS | purified Mm-Cpn ATPase, ADP Transcreener TR-FRET | Chaperonin Mm-Cpn (Methanococcus maripaludis) | Potency, µM (titrated, usually from 76.9 µM), inactives show at the top dose activity, negative = inhibition, usual class: inhibitors | AID 504842, 2011 | hit rate 0.031% among 330,000; note: potency is the fitted concentration of half-maximal effect; nearly all actives have a fitted effect of over 80% in size
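Measured: ADP formation by purified Mm-CPN. Conditions: 25 nM protein, 10 uM ATP, Tris pH 7.4 with Mg2+, K+ and DTT, 37°C for 30 min. Detection: Transcreener HTRF after 30 min at room temperature.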
Sfp PPTase inh: qHTS Assay for Inhibitors of Bacillus subtilis Sfp phosphopantetheinyl transferase (PPTase); 4'-phosphopantetheinyl transferase ffp (Bacillus subtilis), Q9F4F7; Biochemical Sfp PPTase activity, qHTS; Potency, µM, for inactives: largest response in the series, negative = inhibition, hits mostly inhibitors; hit rate 3.5% among 310,000; AID 1490, 2009;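 note: the enzyme is Sfp with the accession as filed and its product quenches rhodamine fluorescence; potency is the fitted concentration of half-maximal effect; 0% = enzyme reaction without inhibitor and -100% = no enzyme wells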
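Reaction rates are the 30-min fluorescence difference (ex 525, em 598 nm) in wells containing 15 nM Sfp, 5 uM rhodamine-CoA and 12.5 uM BHQ-2-YbbR at pH 7.6 with 10 mM MgCl2.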
VDR inh: Inhibitors of the vitamin D receptor (VDR): qHTS; Vitamin D3 receptor (Homo sapiens), P11473; VDR-SRC2-3 peptide fluorescence polarization, 2 h; Potency, µM, inactives show max response, negative = inhibition, usual class: inhibitors; hit rate 0.93% among 400,000; AID 504847, 2011; note: potency is the fitted concentration of half-maximal effect
Target sequence (P11473 whole entry, looked up): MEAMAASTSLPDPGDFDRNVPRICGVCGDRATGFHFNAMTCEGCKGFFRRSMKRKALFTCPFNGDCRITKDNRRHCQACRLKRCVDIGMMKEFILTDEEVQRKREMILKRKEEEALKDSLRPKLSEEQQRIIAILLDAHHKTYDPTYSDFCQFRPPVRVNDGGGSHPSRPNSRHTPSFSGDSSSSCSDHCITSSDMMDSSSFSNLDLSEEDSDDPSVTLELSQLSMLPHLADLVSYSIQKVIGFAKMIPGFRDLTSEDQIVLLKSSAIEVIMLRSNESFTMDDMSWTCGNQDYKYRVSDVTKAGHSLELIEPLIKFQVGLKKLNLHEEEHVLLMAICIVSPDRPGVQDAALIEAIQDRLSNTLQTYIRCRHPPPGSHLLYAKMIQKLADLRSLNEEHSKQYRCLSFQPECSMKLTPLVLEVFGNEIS
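After 23 nl compound addition and a short centrifugation, plates sat for 2 hours at ambient temperature; polarization of fluorescence then indicated loss of VDR binding to peptide SRC2-3.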
CCT chaperon mod: High-Throughput Screening for Modulators of Cytosolic Chaperonin Activity; hit rate 0.3% among 360,000; AID 651819, 2012; purified chaperonin ATPase assay, HTRF ADP detection, 30 min; activity change, % (concentration not given with the values), hits read low; in the data active = activity change below about -30%
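TRiC at 40 or 20 nM final (batch-dependent) in 30 mM Tris pH 7.4, 100 mM KCl, 5 mM MgCl2, 1 mM DTT, with compound at single 76 uM and 10 uM ATP, 30 min at 37 deg C. ADP detected by HTRF Transcreener, 665/615 ratio.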
G9a inh: qHTS Assay for Inhibitors of Histone Lysine Methyltransferase G9a. Histone-lysine N-methyltransferase EHMT2 (Homo sapiens), Q96KQ7. G9a H3K9 monomethylation, AlphaScreen, 2 h. Potency, µM (highest dose often 102 µM), for inactives: at the highest dose activity, negative = inhibition, actives largely listed as inhibitors. hit rate 8.8% among 350,000; note: potency is the fitted concentration of half-maximal effect; nearly all actives have a fitted effect of over 75% in size
Target sequence (Q96KQ7 913-1193 limits assumed): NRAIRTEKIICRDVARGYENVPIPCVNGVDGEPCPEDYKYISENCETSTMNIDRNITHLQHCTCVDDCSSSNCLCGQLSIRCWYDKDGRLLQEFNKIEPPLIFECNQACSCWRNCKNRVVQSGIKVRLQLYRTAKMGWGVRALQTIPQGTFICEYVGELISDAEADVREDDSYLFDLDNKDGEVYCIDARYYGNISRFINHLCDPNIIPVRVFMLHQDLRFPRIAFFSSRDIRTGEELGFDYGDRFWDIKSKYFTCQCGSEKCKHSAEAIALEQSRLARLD
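Using a bead-based AlphaScreen, monomethylated H3K9 product from 2 h room-temperature reactions (G9a 20 nM, peptide 500 nM, SAM 20 uM) was detected with 0.5 ug/mL rabbit anti-H3K9me1 antibody.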
Numbers without * were called inactive; u = inconclusive; x = no result shown; [ ] = dose if it differs, or a comment. Unless noted, calls come from the whole dose curve; as a rule, active = well fitted curve in the direction sought with a large enough effect; inconclusive = small, poorly fitted or top-dose-only effect, or another doubt; inactive = no such curve, though single readings can be large; an effect the other way counts as inactive or inconclusive. Unless noted, % is set by controls: 0 for no effect and ±100 for the full control effect.

SMILES	PLK1 PBD inh	MmCpn inh	Sfp PPTase inh	VDR inh	CCT chaperon mod	G9a inh
CCOc1cccc(C(=O)N(Cc2ccc(CC)cc2)C2CCS(=O)(=O)C2)c1 (stereo unspecified)	x	x	x	-6.2%	x	18.5%[59 µM]
C=CCc1cccc2cc(C(=O)Nc3ccc(S(=O)(=O)Nc4nnc(CC)s4)cc3)c(=O)oc12	21.2µM*	-0.1%	79.4µM*	-16.8%	-1.6	u
CCNc1ncc2nc(-c3cc(F)cc(F)c3)c(=O)n(CCOC)c2n1	x	x	13.1%	-22.2%	x	2.3%[0.501 µM]
Cc1ccc(C)c(S(=O)(=O)Nc2ccc(C(N)=O)cc2)c1	-11.7%	0.1%	10.2%	12.8%	1.4	20.6%
Cc1nn(-c2ccccc2)c(C)c1/C=N/Nc1nc2ccccc2[nH]1	-13.7%	0.0%	-6.7%	2.7%	-15.1	u
CN1C(=O)C2(SCC(=O)N2c2ccc(F)cc2)c2ccccc21 (stereo unspecified)	x	x	x	21.3%	x	u
Cc1ccccc1NC(=O)c1cccc(S(=O)(=O)Nc2cccc(C(=O)O)c2)c1	3.9%	0.6%	-8.2%	9.8%	-0.5	x
COc1ccccc1CNC(=O)CCCN1C(=O)CSc2c1c(C)nn2-c1ccccc1	x	x	x	16.5%	x	-0.8%[59 µM]
CN(C)c1ccc(NC(=O)c2ccc(Cn3cc([N+](=O)[O-])cn3)cc2)cc1	6.3%	-0.8%	-1.7%	-2.7%	-1.4	14.1µM*
Cc1nn2c(-c3ccco3)ccnc2c1-c1ccc(F)cc1	x	x	x	17.7%	x	9.4%[59 µM]
O=C(c1ccc(N2CCOCC2)c([N+](=O)[O-])c1)N1CCN(c2ccccc2)CC1	u	x	x	19.8%	0.4	x
O=c1[nH][nH]c(-c2ccccc2)c1C=Nc1ccccc1	-3.8%	-1.7%	2.8%	3.5%	4.0	x
Cc1cc(S(=O)(=O)NCc2ccccc2)ccc1OCC(=O)NCc1ccncc1	3.9%	-0.7%	-28.3%	-4.2%	-1.0	x
CCOC(=O)C1=C(N)Oc2c(c(=O)[nH]c3ccccc23)C1c1ccccc1 (stereo unspecified)	-6.4%	-0.8%[15.4 µM]	20µM*	-0.5%	0.6	-14.0%[59 µM]
CC(=O)Nc1ccc(N/C(C)=C/C(=O)c2cccnc2)cc1	0.4%	1.9%	27.4%	11.9%	-0.1	-3.1%[59 µM]
Cc1ccccc1NC(=O)C1CCN(S(=O)(=O)c2c(C)noc2/C=C/c2ccco2)CC1	x	x	x	-23.6%	x	-3.9%[59 µM]
c1ccc2oc(C3=NNC(=NC4CC4)SC3)cc2c1	u	3.8%	-40.2%	-17.4%	-2.4	11.2µM*
CNC(=O)N(O)C1N(/N=C/c2cc(Br)ccc2O)C(=S)SC1(C)C (stereo unspecified)	-11.6%	0.7%	79.4µM*	-16.6%	0.0	15.9%
Cc1cc(N=Cc2c(O)n(-c3cccc(C(F)(F)F)c3)c(=O)c3ccccc23)no1	-2.5%	-0.2%	63.1µM*	-7.1%	1.0	3.8%[59 µM]
COc1cccc(C(=O)NC(=S)Nc2ccc(N3CCCC3)cc2)c1	-10.1%	0.7%	-3.6%	12.4%	-2.2	8.91µM*
Cc1[nH]nc2c1C(=O)CC(C)(C)C2	-12.7%	-0.3%	1.9%	-3.2%	-2.0	-32.3%[59 µM]
CCC(=O)NNC(=S)NC(=O)c1ccc(C)cc1	u	-2.7%	56.2µM*	-2.7%	-2.1	10.6%[0.501 µM]
CCCCOc1ccc(C(=S)N2CCC(C(N)=O)CC2)cc1	u	-2.8%	-27.4%	-23.6%	-1.9	u
CCOC(=O)c1ccccc1NC(=O)CSc1nccn1Cc1ccco1	x	x	x	16.2%	x	-3.6%[59 µM]
CCCCC(C(=O)O)C(C)CC(=O)Nc1nncs1 (stereo unspecified)	21.2µM*	u	12.4%	-22.7%	-2.5	5.1%[59 µM]
SMILES	PLK1 PBD inh	MmCpn inh	Sfp PPTase inh	VDR inh	CCT chaperon mod	G9a inh
COc1ccccc1NC(=O)CSc1nc2c(sc3ccccc32)c(=O)n1CCN(C)C	u	0.5%	39.8µM*	79.4µM*	-5.8	u
CCOC(=O)C1=C(C)Nc2ccccc2S1	u	-1.8%	50.1µM*	u	1.2	x
COc1cc2cc(C(c3nnnn3Cc3ccc(F)cc3)N3CCCCCC3)c(=O)[nH]c2cc1OC (stereo unspecified)	-14.3%	-1.7%	-10.4%	-8.6%	-3.7	u
CCSc1nc2sc3c(c2c(=O)[nH]1)CCc1ccccc1-3	-17.5%	-6.7%	-10.1%	-20.9%	2.4	50.1µM*
CCCCC(=O)Nc1ccc(C(=O)NNC(=S)NC(=O)c2ccco2)cc1	-4.4%	0.6%	5.0%	-18.6%	-1.0	25.1µM*
O=C(c1ccc(-c2ccc([N+](=O)[O-])cc2)o1)N1CCCC(C(F)(F)F)C1 (stereo unspecified)	-15.6%	u	x	-9.1%	0.1	14.1µM*
Cc1nn(C(C)c2n[nH]c(=S)n2-c2ccc(F)cc2)c(C)c1[N+](=O)[O-] (stereo unspecified)	-4.3%	0.4%	3.7%	17.5%	-2.8	4.47µM*
C/C(=N\NC(=O)c1ccc([N+](=O)[O-])cc1)c1cc2ccccc2oc1=O	29.9µM*	0.2%	13.4%	-24.5%	-2.5	23.2%[59 µM]
O=C1NC2(CCCCC2)C(=O)N1/N=C/c1ccc(O)cc1O	21.2µM*	-2.3%	-11.6%	-26.1%	0.3	3.98µM*
Cc1cccc(OCCn2c(=S)[nH]c3ccccc32)c1	5.97µM*	3.5%	6.31µM*	u	-0.1	1.58µM*
CCCCOC(=O)C1[C@H]2C(=O)N(Cc3cccs3)C[C@]23C=C[C@H]1O3 (stereo partly specified)	-10.5%	-9.5%	-13.8%	4.0%	1.6	-37.0%[59 µM]
O=C(CCc1nc2ccccc2s1)Nc1cccnc1	-23.7%	-1.6%	-8.8%	-10.9%	0.2	39.8µM*
CC(=O)N1CCN(c2ccccc2NC(=O)Cc2ccc(Cl)cc2)CC1	-2.7%	0.2%	23.9%	12.7%	1.7	1.7%[59 µM]
COc1cc(/C=C/C(=O)O)cc(S(=O)(=O)Nc2ccc(F)cc2)c1OC	-10.1%	0.7%	-2.0%	-17.3%	-0.8	-0.5%[59 µM]
COc1ccc(CNC(=O)CCS(=O)(=O)c2ccc(Br)cc2)cc1	u	1.0%	5.8%	-12.3%	2.2	44.7µM*
Nc1cc(N)nc(SCC(=O)NNC(=O)Cc2ccccc2)n1	-5.7%	0.5%	-19.3%	7.6%	1.1	9.7%
COc1ccc(-n2cc3c(c2-c2cccc(Br)c2)c(=O)n(C)c(=O)n3C)cc1OC	x	x	x	14.7%	x	-31.2%[59 µM]
Cc1ccc(-c2nc3ccccc3c(=O)n2NC(=S)N(C)C)cc1	26.7µM*	0.3%	22.4µM*	-21.8%	-4.9	3.98µM*

Screens deposited in PubChem by National Center for Advancing Translational Sciences (NCATS).
